Only some compounds are listed: those with a hit (about 10% of all), similar ones and a draw of the others.
G9a block – G9a (human) methyltransferase inhibition. Q96KQ7. G9a H3K9 monomethylation, AlphaScreen, 2 h. Potency, µM (highest dose often 102 µM), actives largely listed as inhibitors. actives 8.8% (n = 350,000). AID 504332; note: nearly all actives have a fitted effect of over 75% in size
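Chemiluminescent proximity detection of H3K9 monomethylation, read after 10 min bead incubation in the dark. Reaction: 20 nM G9a, 500 nM biotin-H3K9 peptide, 20 uM SAM cofactor, 2 h, room temperature, following 15 min enzyme-compound preincubation.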
BAZ2B block – blocks human BAZ2B. Q9UIF8. actives 4.4% (n = 360,000). AlphaScreen BAZ2B-H3K14Ac peptide displacement. Potency, µM (titrated, usually from 114 µM), usual class: inhibitors; note: nearly all actives have a fitted effect of over 60% in size
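BAZ2B 50 nM plus b-H3(5-23)K14Ac 50 nM, PBS pH 7.4/0.01% Tween-20, 30 min RT; compound added (max 110 uM), 30 min RT; streptavidin donor/Ni-chelate acceptor beads 10 ug/mL final, 20 min dark; AlphaScreen read.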
HP1b chromo inh – HP1-beta chromodomain-methylated histone interaction inhibition; actives 0.56% (n = 390,000); AID 540317; Potency, µM (doses to about 114 µM), most hits filed as inhibitors; AlphaScreen HP1-beta / biotin-H3K9me3 peptide binding; note: nearly all actives have a fitted effect of over 70% in size
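AlphaScreen: HP1-beta (50 nM) preformed 30 min with biotin-H3(1-18)K9me3 peptide (50 nM) in PBS pH 7.4, 0.01% Tween-20. Compound added for 30 min at RT, then streptavidin donor/nickel chelate acceptor beads (10 ug/mL) for 30 min.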
JMJD2A Tudor – inhibitors of human JMJD2A Tudor domain; O75164; AlphaScreen JMJD2A-Tudor / H3K4me3 peptide binding; Potency, µM (highest dose often 114 µM), most hits filed as inhibitors; actives 4.4% (n = 390,000); AID 504339; note: nearly all actives have a fitted effect of over 50% in size
GLS inhibitor – glutaminase GLS (human) inhibition; Potency, µM (highest dose often 45.5 µM), most hits filed as inhibitors; AID 624170; GLS enzymatic activity, qHTS titration; actives 0.21% (n = 410,000)
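Compounds were pin-transferred onto hKGA, after which L-glutamine (1 mM solution) and a detection mix of glutamate oxidase, HRP and Amplex Red were added. Initial and 30 min RT fluorescence reads were collected.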
A number is an active result; i = inactive; ? = inconclusive; nt = not tested or not shown; [ ] = remark or other dose. Calls come from the whole dose curve; as a rule, active = well fitted curve in the direction sought with a large enough effect; inconclusive = small, poorly fitted or top-dose-only effect, or another doubt; inactive = no such curve, though single readings can be large; an effect the other way counts as inactive or inconclusive.

SMILES | G9a block | BAZ2B block | HP1b chromo inh | JMJD2A Tudor | GLS inhibitor
C=CCn1c(C)cc(-c2csc(NC(=O)C3=COCCO3)n2)c1C | 44.7µM | i | i | i | i
O=[N+]([O-])c1ccccc1NCCOc1ccccc1 | ? | 22µM | i | ? | i
Cc1csc(C(C)N(C)C(=O)c2ccc(OC3CCN(Cc4ccccn4)CC3)cc2)n1 (configuration not stated) | 71µM | ? | i | i | i
CN(C)S(=O)(=O)c1ccc(-c2csc(N/N=C/c3ccc(O)cc3)n2)cc1 | 22µM | ? | i | ? | ?
Cc1ccc(C)c(NC(=O)CCC(=O)N/N=C/c2cccnc2)c1 | i[0.501 µM] | i | i | i | i
CCCSc1cc(NCCOC(C)=O)c([N+](=O)[O-])c2nonc12 | i | i | i | i | i
Fc1ccccc1OCCCN1CCOCC1 | ? | ? | ? | 4.5µM | i
Cc1ccc(NC(=O)CO/N=C/c2ccccc2C)c(C)c1 | i | i | i | i | i
[O-]/C(=C(\C(=S)Nc1ccccc1F)[n+]1ccccc1)c1ccc(-c2ccccc2)cc1 | 31.6µM | i | i | i | i
CCOC(=O)c1c(NC(=O)C2CCCO2)sc(C(=O)OC(C)(C)C)c1C (configuration not stated) | 3.5µM | i | ? | ? | i
CCOC(=O)C1=C(C)Nc2nc(=S)[nH]n2C1c1ccc(Cl)cc1 (configuration not stated) | 1.3µM | i | ? | 16µM | i
O=C(O)Cc1c[nH]c2ccccc12 | nt | nt | i | i | i
COCCn1nnnc1C(CC(C)C)N1CCN(C(=O)c2ccco2)CC1 (configuration not stated) | 39.8µM | 79.4µM | i | i[11.4 µM] | i
CCN(CC)S(=O)(=O)c1ccc2[nH]cc(C(=O)NCCN3CCCCCC3)c(=O)c2c1 | ? | i | i | i | i
N#CC1=C(N)N2C(=C(C#N)C1c1ccccc1)Sc1ccccc12 (configuration not stated) | ? | i | nt | nt | nt
O=C(/C=C/c1cccc(F)c1)Nc1nccs1 | i | i | i | i | i
COc1ccc(OC)c(NC(=O)CSc2nccn2-c2cc(C)cc(C)c2)c1 | 16µM | 13µM | ? | 10µM | i
N/C(=N\OC(=O)/C=C/c1ccccc1Cl)c1ccccn1 | i | 79µM | i | i | i
CC1CCCCN1S(=O)(=O)c1ccc(C(=O)Nc2nnc(C3=COCCO3)o2)cc1 (configuration not stated) | i | 89µM | i | i | i
CCC(=Cc1ccc(CC)cn1)CC | 39.8µM | ? | i | i | i
Cc1cc(C(=O)Nc2ccccc2N2CCOCC2)ccc1[N+](=O)[O-] | i | i | i | i | i
NC(=O)C1CCN(c2cc(Cl)nc(N)n2)CC1 | i | i | i | 10µM | i
CC(NC(=O)c1ccc2c(c1)N(Cc1ccc(Cl)cc1)C(=O)CS2)c1ccccc1 (configuration not stated) | i | i | i | i | i
O=S(=O)(c1c(F)cccc1F)N1CCCC2CCCCC21 (configuration not stated) | i[12.7 µM] | i | i | i | i
O=C(NCCOC(=O)C1COc2ccccc2O1)c1cccnc1 (configuration not stated) | 50µM | ? | i | 40µM | i
COc1ccc(CCC(C(O)C(F)(F)F)S(=O)c2ccccc2)cc1 (configuration not stated) | ? | i | i | 40µM | i
COC(=O)c1sc(S(=O)(=O)Nc2c(C)nn(C)c2C)c(C(=O)OC)c1C | 56µM | i | i | i | i
C[N+]1(CC(=O)OC2CCCCCCCCCCC2)CCCC1 | ? | i | i | ? | i
CCOc1ccc(S(=O)(=O)N2CCC(C(=O)NCC3CCCO3)CC2)cc1Cl (configuration not stated) | i | i | i | i | i
CN(C)CCCN(C(=O)c1ccc2c(c1)CCCC2)c1nc2cc3c(cc2s1)OCO3 | nt | ? | i | ? | i

Screens: PubChem BioAssay, National Center for Advancing Translational Sciences (NCATS)
